Results as given in PubChem BioAssay (EPA / NIEHS).
The source made the active and inactive calls. How the source made its calls: active means hit-call score of the fitted dose curve at least 0.9, where 1 is the maximum; inactive means score below 0.9.

These molecules were tested on TIMP metallopeptidase inhibitor 1 (TIMP1), TIMP1 (gene 7076) (assay: BSK_hDFCGF_TIMP1: BioMAP Diversity Plus: hDFCGF Assay for TIMP metallopeptidase inhibitor 1 (TIMP1) Biomarker Activity (AID 2283062)). Conditions: primary human foreskin fibroblasts; actives raise or lower the signal.
How it was run: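 TIMP-1 measured by ELISA 24 h after chemical dosing of primary human skin fibroblasts, with gain or loss fitted relative to DMSO. Parallel SRB staining (560 nm) monitored overt cytotoxicity.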

SMILES | outcome | AC50
CN(c1nccc(=O)[nH]1)C1CCN(c2nc3ccccc3n2Cc2ccc(F)cc2)CC1 | inactive | 
CCCCCCCCCCCCCCCC(=O)OC/C=C(C)/C=C/C=C(C)/C=C/C1=C(C)CCCC1(C)C |  | 0.846 µM (active)
CC(=O)c1c(C)c([N+](=O)[O-])c(C(C)(C)C)c([N+](=O)[O-])c1C | inactive | 
CC(=O)C1(C)CC2=C(CCCC2(C)C)CC1C (centres undefined) |  | 12 µM (active)
Oc1c(Cl)cc(Cl)c(Cl)c1Cc1c(O)c(Cl)cc(Cl)c1Cl |  | 1.94 µM (active)
CCN(CC)C(=O)N(CC)CC | inactive | 
CC1(C)C2=CCCC(C)(C)[C@]23CC[C@H]1C3 |  | 31.2 µM (active)
COc1ccc(CCN2CCC(Nc3nc4ccccc4n3Cc3ccc(F)cc3)CC2)cc1 |  | 6.47 µM (active)
COc1ccc(OC)c(N=Nc2c(O)ccc3ccccc23)c1 |  | 4.02 µM (active)
CC(C)(C)CC(C)(C)c1ccc(OCCOCC[N+](C)(C)Cc2ccccc2)cc1 |  | 5 µM (active)
O=C1OC2(c3ccccc31)c1ccc(O)c(Br)c1Oc1c2ccc(O)c1Br | inactive | 
c1ccc2cc(Nc3ccc(Nc4ccc5ccccc5c4)cc3)ccc2c1 | inactive | 
C1=CC2C3C=CC(C3)C2C1 (centres undefined) | inactive | 
O=C1c2ccccc2C(=O)c2c(O)ccc(O)c21 | inactive | 
C=CC(C)(O)CCC=C(C)C (centres undefined) | inactive | 
C=C(C)C(=O)OCCOCCOCCOCCOC(=O)C(=C)C | inactive | 
CS(=O)(=O)OCCCCOS(C)(=O)=O | inactive | 
CCCCN(CCCC)C(=O)N(CCCC)CCCC |  | 9.64 µM (active)
Cc1cc(CCC(=O)OCCOCCOCCOC(=O)CCc2cc(C)c(O)c(C(C)(C)C)c2)cc(C(C)(C)C)c1O | inactive | 
CC(CN=Cc1ccccc1O)N=Cc1ccccc1O (centres undefined) | inactive | 
C=C(C)C(=O)OCC(CC)(COC(=O)C(=C)C)COC(=O)C(=C)C |  | 33 µM (active)
CS(=O)(=O)c1ccc(C2=C(c3ccccc3)C(=O)OC2)cc1 | inactive | 
CCC(C)c1cc([N+](=O)[O-])cc([N+](=O)[O-])c1OC(=O)OC(C)C (centres undefined) |  | 11.2 µM (active)

These molecules were tested on Monokine induced gamma interferon (MIG), CXCL9 (gene 4283) (assay: BSK_hDFCGF_MIG: BioMAP Diversity Plus: hDFCGF Assay for Monokine induced gamma interferon (MIG) Biomarker Activity (AID 2283063)). Conditions: primary human foreskin fibroblasts; actives raise or lower the signal.
How it was run: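 Human primary foreskin fibroblasts in the hDFCGF system, exposed to test chemical for 24 h; MIG measured by ELISA. Bidirectional curve fitting against DMSO negative control as activity baseline.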

SMILES | outcome | AC50
CN(c1nccc(=O)[nH]1)C1CCN(c2nc3ccccc3n2Cc2ccc(F)cc2)CC1 | inactive | 
CCCCCCCCCCCCCCCC(=O)OC/C=C(C)/C=C/C=C(C)/C=C/C1=C(C)CCCC1(C)C | inactive | 
CC(=O)c1c(C)c([N+](=O)[O-])c(C(C)(C)C)c([N+](=O)[O-])c1C | inactive | 
CC(=O)C1(C)CC2=C(CCCC2(C)C)CC1C (centres undefined) |  | 14.2 µM (active)
Oc1c(Cl)cc(Cl)c(Cl)c1Cc1c(O)c(Cl)cc(Cl)c1Cl |  | 3.45 µM (active)
CCN(CC)C(=O)N(CC)CC | inactive | 
CC1(C)C2=CCCC(C)(C)[C@]23CC[C@H]1C3 | inactive | 
COc1ccc(CCN2CCC(Nc3nc4ccccc4n3Cc3ccc(F)cc3)CC2)cc1 | inactive | 
COc1ccc(OC)c(N=Nc2c(O)ccc3ccccc23)c1 |  | 1.93 µM (active)
CC(C)(C)CC(C)(C)c1ccc(OCCOCC[N+](C)(C)Cc2ccccc2)cc1 |  | 7.5 µM (active)
O=C1OC2(c3ccccc31)c1ccc(O)c(Br)c1Oc1c2ccc(O)c1Br | inactive | 
c1ccc2cc(Nc3ccc(Nc4ccc5ccccc5c4)cc3)ccc2c1 | inactive | 
C1=CC2C3C=CC(C3)C2C1 (centres undefined) | inactive | 
O=C1c2ccccc2C(=O)c2c(O)ccc(O)c21 | inactive | 
C=CC(C)(O)CCC=C(C)C (centres undefined) | inactive | 
C=C(C)C(=O)OCCOCCOCCOCCOC(=O)C(=C)C | inactive | 
CS(=O)(=O)OCCCCOS(C)(=O)=O | inactive | 
CCCCN(CCCC)C(=O)N(CCCC)CCCC |  | 11.9 µM (active)
Cc1cc(CCC(=O)OCCOCCOCCOC(=O)CCc2cc(C)c(O)c(C(C)(C)C)c2)cc(C(C)(C)C)c1O | inactive | 
CC(CN=Cc1ccccc1O)N=Cc1ccccc1O (centres undefined) | inactive | 
C=C(C)C(=O)OCC(CC)(COC(=O)C(=C)C)COC(=O)C(=C)C |  | 34.3 µM (active)
CS(=O)(=O)c1ccc(C2=C(c3ccccc3)C(=O)OC2)cc1 | inactive | 
CCC(C)c1cc([N+](=O)[O-])cc([N+](=O)[O-])c1OC(=O)OC(C)C (centres undefined) |  | 9.32 µM (active)

These molecules were tested on Plasminogen activator inhibitor-1 (PAI1), SERPINE1 (gene 5054) (assay: BSK_hDFCGF_PAI1: BioMAP Diversity Plus: hDFCGF Assay for Plasminogen activator inhibitor-1 (PAI1) Biomarker Activity (AID 2283066)). Conditions: primary human foreskin fibroblasts; actives raise or lower the signal.
How it was run: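 ELISA readout of PAI-1 from primary human skin fibroblast cultures, 24 h after compound addition. Gain or loss of signal was fitted bidirectionally against DMSO baseline.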

SMILES | outcome | AC50
CN(c1nccc(=O)[nH]1)C1CCN(c2nc3ccccc3n2Cc2ccc(F)cc2)CC1 | inactive | 
CCCCCCCCCCCCCCCC(=O)OC/C=C(C)/C=C/C=C(C)/C=C/C1=C(C)CCCC1(C)C |  | 3.97 µM (active)
CC(=O)c1c(C)c([N+](=O)[O-])c(C(C)(C)C)c([N+](=O)[O-])c1C | inactive | 
CC(=O)C1(C)CC2=C(CCCC2(C)C)CC1C (centres undefined) |  | 11.8 µM (active)
Oc1c(Cl)cc(Cl)c(Cl)c1Cc1c(O)c(Cl)cc(Cl)c1Cl |  | 0.338 µM (active)
CCN(CC)C(=O)N(CC)CC | inactive | 
CC1(C)C2=CCCC(C)(C)[C@]23CC[C@H]1C3 |  | 32.9 µM (active)
COc1ccc(CCN2CCC(Nc3nc4ccccc4n3Cc3ccc(F)cc3)CC2)cc1 |  | 7.58 µM (active)
COc1ccc(OC)c(N=Nc2c(O)ccc3ccccc23)c1 | inactive | 
CC(C)(C)CC(C)(C)c1ccc(OCCOCC[N+](C)(C)Cc2ccccc2)cc1 |  | 5 µM (active)
O=C1OC2(c3ccccc31)c1ccc(O)c(Br)c1Oc1c2ccc(O)c1Br | inactive | 
c1ccc2cc(Nc3ccc(Nc4ccc5ccccc5c4)cc3)ccc2c1 | inactive | 
C1=CC2C3C=CC(C3)C2C1 (centres undefined) | inactive | 
O=C1c2ccccc2C(=O)c2c(O)ccc(O)c21 |  | 4.59 µM (active)
C=CC(C)(O)CCC=C(C)C (centres undefined) | inactive | 
C=C(C)C(=O)OCCOCCOCCOCCOC(=O)C(=C)C | inactive | 
CS(=O)(=O)OCCCCOS(C)(=O)=O | inactive | 
CCCCN(CCCC)C(=O)N(CCCC)CCCC |  | 11 µM (active)
Cc1cc(CCC(=O)OCCOCCOCCOC(=O)CCc2cc(C)c(O)c(C(C)(C)C)c2)cc(C(C)(C)C)c1O | inactive | 
CC(CN=Cc1ccccc1O)N=Cc1ccccc1O (centres undefined) | inactive | 
C=C(C)C(=O)OCC(CC)(COC(=O)C(=C)C)COC(=O)C(=C)C |  | 16 µM (active)
CS(=O)(=O)c1ccc(C2=C(c3ccccc3)C(=O)OC2)cc1 | inactive | 
CCC(C)c1cc([N+](=O)[O-])cc([N+](=O)[O-])c1OC(=O)OC(C)C (centres undefined) |  | 4.79 µM (active)
